Measurements published in PubChem BioAssay (NCATS).
Where “and” joins values, the source holds several entries; their conditions need not be identical. Equal entries are not always repeated. Records with an inconclusive call do not appear. A call without a number means that no potency is given here. Calls of active or inactive are those of the source. Calls come from the whole dose curve; as a rule, active = well fitted cell-killing curve with a large enough effect; inconclusive = small, poorly fitted or top-dose-only effect; inactive = no such curve, though single readings can be large or run the other way.

Assay: qHTS of pediatric cancer cell lines to identify multiple opportunities for drug repurposing: Primary screen for NB1643 cells (AID 1347099); note: nearly all actives have a fitted effect of over 50% in size
Details: NB1643 neuroblastoma viability, CellTiter-Glo luminescence, 48 h; series mostly up to 46 µM
Text: Drug repurposing or repositioning has been offered as a strategy for drug development in oncology programs. This approach has special potential for childhood cancers and other rare or orphan diseases, where the expected return on new drug development has been a disincentive to pharmaceuticals. […] In this project we exploit the poly-pharmacology of drugs to discover new indications via phenotypic screening of a panel of 19 well-characterized cell lines derived from solid tumors seen in children and adolescents. The goal is to identify approved drugs with previously unrecognized anticancer properties that has the potential to reveal new mechanisms and biological processes involved in carcinogenesis or drug resistance. We employed a titration-based paradigm (quantitative high-throughput screening or qHTS), where all compounds were tested at multiple concentrations for their effect on cell viability. Concentration-response curves (CRCs) were derived directly from the primary screen, and both potency and efficacy values were used to identify compounds with robust bioactivity profiles. We screened the NIH Chemical Genomics Center (NCGC) Pharmaceutical Collection (NPC) and Mechanism Interrogation Plate (MIPE) small molecule collections of approved and investigational compounds against these cell lines; and measured metabolically active cells after 48 hours of compound treatment as a proxy for cell viability. […] Assay Submitter: Nathalia J. Martinez, National Center for Advancing Translational Sciences, National Institutes of Health, Rockville, MD, USA; email: natalia.martinez@nih.gov Shen, M et al. Quantitative high-throughput phenotypic screening of pediatric cancer cell lines identifies multiple opportunities for drug repurposing. Oncotarget 2017 Dec 19;9(4):4758-4772. PMID 29435139.
The cells were obtained from University of North Carolina (UNC), Pediatric Preclinical Testing Program (PPT), and Coriell Institute (CI). qHTS cell viability assay: Cells were assayed in growth media at a density of 500-1,000 cells/well. Five microliters of cells were dispensed into 1,536-well, white, solid-bottom, TC-treated plates (Greiner Bio One) using a multidrop dispenser and incubated at 37 degrees C, 5% CO2, under a humidified atmosphere for 5 hours. Twenty-three nanoliters of compounds and controls (neutral control DMSO or positive control bortezomib at final concentration of 2.3 µM) were subsequently transferred by Kalypsys pintool. For primary screens, the MIPE collection was tested at 11-point dilutions (final concentrations range from 0.78 nM to 46 µM) and the NPC collection at 8-point dilutions (final concentrations range from 0.59 nM to 46 µM). Compounds tested in follow-up screens were assayed at 11-point dilutions. Cells were incubated for 48 hours, followed by addition of 3 µL of CellTiter-Glo (Promega). After a 15 min incubation at room temperature, samples were analyzed for luminescence intensity using a ViewLux High-throughput CCD imager equipped with clear filters.
Potency is the fitted concentration of half-maximal effect.

SMILES	Potency
COc1ccc(CCN(C)CCCC(C#N)(c2ccc(OC)c(OC)c2)C(C)C)cc1OC (stereo not given)	inactive
CN1CCN(C2=Nc3cc(Cl)ccc3Nc3ccccc32)CC1	inactive
Nc1ccn([C@H]2CC[C@@H](CO)O2)c(=O)n1	inactive
CC(COc1ccccc1)N(CCCl)Cc1ccccc1 (stereo not given)	inactive
O=C(CCCN1CCC(O)(c2ccc(Cl)cc2)CC1)c1ccc(F)cc1	inactive
NCCS(=O)(=O)O	inactive
CN(C)C(=N)N=C(N)N	inactive
CCN1CCCC1CNC(=O)c1cc(S(=O)(=O)CC)c(N)cc1OC (stereo not given)	inactive
CN(CCOc1ccc(NS(C)(=O)=O)cc1)CCc1ccc(NS(C)(=O)=O)cc1	inactive
CN(C)CCC=C1c2ccccc2C=Cc2ccccc21	inactive
C[C@@H]1CC(=O)NN=C1c1ccc(NN=C(C#N)C#N)cc1	26.4 µM (active)
O=c1c(-c2ccc(O)cc2)coc2cc(O)cc(O)c12	inactive
O=C1N(c2ccccc2)c2ccccc2C1(Cc1ccncc1)Cc1ccncc1	inactive
Cc1ccc(-c2cc(C(F)(F)F)nn2-c2ccc(S(N)(=O)=O)cc2)cc1	inactive
CC(=O)OCC(CCn1cnc2cnc(N)nc21)COC(C)=O	inactive
CC(C)(Oc1ccc(C2CC2(Cl)Cl)cc1)C(=O)O (stereo not given)	inactive
CC1(CN2CCC(n3c(=O)[nH]c4ccccc43)CC2)OCc2ccccc2-n2cccc21 (stereo not given)	inactive
COc1cc2nc(N(C)CCCNC(=O)C3CCCO3)nc(N)c2cc1OC (stereo not given)	inactive
Nc1nnc(-c2cccc(Cl)c2Cl)c(N)n1	inactive
NCCCCCC(=O)O	inactive

SMILES	Potency
CN1CCC(=C2c3ccccc3CC(=O)c3sccc32)CC1	inactive
Nc1c2c(nc3ccccc13)CCCC2	inactive
COc1cc2c(c(OC)c1OC)-c1ccc(OC)c(=O)cc1[C@@H](NC(C)=O)CC2	0.0084 µM (active)
COc1nc(C)nc(Cl)c1NC1=NCCN1	inactive
NC(CO)C(=O)NNCc1ccc(O)c(O)c1O (stereo not given)	inactive
NS(=O)(=O)c1cc2c(cc1Cl)NCNS2(=O)=O	inactive
Cn1c(=O)c2c(ncn2C)n(C)c1=O	inactive
OCCN(CCO)c1nc(N2CCCCC2)c2nc(N(CCO)CCO)nc(N3CCCCC3)c2n1	inactive
O=c1[nH]cc(F)c(=O)[nH]1	5.26 µM (active)
CC(C)Cc1ccc(C(C)C(=O)O)cc1 (stereo not given)	inactive
Cc1cc(C(C)(C)C)cc(C)c1CC1=NCCN1	inactive
CCOC(=O)Nc1ccc(NCc2ccc(F)cc2)nc1N	inactive
COc1ccccc1N1CCN(CC(O)COc2cccc3ccccc23)CC1 (stereo not given)	inactive
CC(C)NCC(O)COc1ccc(CCOCC2CC2)cc1 (stereo not given)	inactive
CN1CCN2c3ccccc3Cc3ccccc3C2C1 (stereo not given)	inactive
Clc1ccc2nsnc2c1NC1=NCCN1	inactive
Cc1ccc(C(=O)Nc2ccc(S(=O)(=O)O)c3cc(S(=O)(=O)O)cc(S(=O)(=O)O)c23)cc1NC(=O)c1cccc(NC(=O)Nc2cccc(C(=O)Nc3cc(C(=O)Nc4ccc(S(=O)(=O)O)c5cc(S(=O)(=O)O)cc(S(=O)(=O)O)c45)ccc3C)c2)c1	inactive
CCC1(C)CC(=O)NC1=O (stereo not given)	inactive
CC[C@@]1(O)C(=O)OCc2c1cc1n(c2=O)Cc2cc3c(CN(C)C)c(O)ccc3nc2-1	26.6 nM (active) and 296 nM (active)
O=C(Nc1ccc([N+](=O)[O-])cc1Cl)c1cc(Cl)ccc1O	820 nM (active) and 590 nM (active)
